Compound activity: PubChem BioAssay, National Center for Advancing Translational Sciences (NCATS)
Hits are enriched below; roughly 5.9% of the tested compounds scored in any of these assays.
ATXN viability – viability counter-screen for ATXN expression inhibitors | Potency, µM (doses to about 56.7 µM), usual class: cytotoxic | S2 cells (HEK-293 line with an ATXN2-luciferase reporter) viability, CellTiter-Fluor protease fluorescence, 24 h | 400,000 tested, 0.49% active; note: nearly all actives have a fitted effect of over 40% in size
KB-V1 MDR tox – KB-V1 MDR subline cytotoxicity; KB-V1 MDR cells viability, CellTiter-Glo, 72 h; Potency, µM (doses to about 46.1 µM), actives largely listed as cytotoxic; 400,000 tested, 3.4% active; note: nearly all actives have a fitted effect of over 60% in size
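Luminescent ATP read-out (CellTiter-Glo, 10 min) measures survival of drug-selected KB-V1 MDR cells after 72 h, 37 degrees C compound exposure. Medium: phenol-red-free DMEM, 10% FBS. Values from fitted concentration-response curves.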
HepG2 tox – HepG2 cytotoxicity, counter-screen for TGF-b inhibitors | HepG2 CAGA-GFP viability, ATP luminescence, 18 h | Potency, µM (series often up to 46.1 µM), hits mostly cytotoxic | 410,000 tested, 0.76% active | AID 588856
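CellTiter-Glo luminescence gave cytotoxicity after 18 hours at 37 degrees C. The cells were HepG2 CAGA-GFP in 1% FBS DMEM, stimulated with 500 pg/mL TGF-beta after compound addition. %Activity was normalised to no-cell wells (complete cell-killing) and DMSO (no toxicity), and curves were fitted and classified.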
ATXN2 expr inh – ATXN2 expression inhibition; HEK-293 ATXN2-luciferase reporter, luminescence, 24 h; Potency, µM (titrated, usually from 57 µM), usual class: inhibitors; 360,000 tested, 0.72% active; note: nearly all actives have a fitted effect of over 55% in size
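qHTS (up to 57 uM final) was run with 24 h compound exposure of reporter cells at 37 °C. Each well was multiplexed: SteadyGlo luminescence measured ATXN2-luciferase expression after a fluorogenic Gly-Phe-AFC viability readout (25 uM final).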
TGFb SMAD3 inh – TGF-b pathway inhibition. 410,000 tested, 1.2% active. HepG2 CAGA-GFP TGF-b/SMAD3 reporter, GFP fluorescence, 18 h; TGF-beta stimulated, 500 pg/mL final. Potency, µM (titrated, usually from 46.1 µM), hits mostly inhibitors. AID 588855; note: nearly all actives have a fitted effect of over 65% in size
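HEPG2 CAGA-GFP cells (1000/well, DMEM with 1% FBS) were pre-incubated 2 h at 37 degrees C, given compound by pin tool, then stimulated with TGF-beta at 500 pg/mL final for 18 h before per-cell GFP fluorescence imaging.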
KB-3-1 cytotox – kills parental KB-3-1 adenocarcinoma cells | 400,000 tested, 1.4% active | AID 1347075 | Potency, µM (doses to about 46.1 µM), most hits filed as cytotoxic | KB-3-1 viability, CellTiter-Glo ATP luminescence, 72 h; note: nearly all actives have a fitted effect of over 60% in size
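Cells are dispensed, compounds pinned in, plates held at 37 °C for 72 h, then CellTiter-Glo is added and luminescence read after 10 minutes. Cell line: parental KB-3-1 in phenol-red-free DMEM, 10% FBS.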
A number is an active result; – = inactive; ? = inconclusive; · = no result shown. Calls come from the whole dose curve; as a rule, active = well fitted curve in the direction sought with a large enough effect; inconclusive = small, poorly fitted or top-dose-only effect, or another doubt; inactive = no such curve, though single readings can be large; an effect the other way counts as inactive or inconclusive.

SMILES	ATXN viability	KB-V1 MDR tox	HepG2 tox	ATXN2 expr inh	TGFb SMAD3 inh	KB-3-1 cytotox
NC(=O)CC(NC(=O)Cc1ccc(Br)cc1)c1ccc(NC2CCCC2)c([N+](=O)[O-])c1 (centres undefined)	?	–	–	8.9µM	–	?
C(=N\n1cnnc1)/c1cn(Cc2ccccc2)c2ccccc12	–	14.6µM	–	–	12.6µM	–
CCOc1ccccc1NC(=O)CSc1n[nH]c(N)n1	–	–	–	–	–	–
C#CCN1C=CC(=O)[C@@H](OC(=O)Nc2ccccc2Br)[C@H]1c1ccccc1Br	–	–	–	–	?	–
CC1CCC(C(C)C)C(OC(=O)COC(=O)c2ccc(=O)[nH]c2)C1 (centres undefined)	–	–	–	–	–	–
CN1C(=O)/C(=C/c2cc(N=Nc3ccccc3)ccc2O)SC1=S	28µM	–	–	?	?	–
COC(=O)c1cc2occc2n1Cc1ccc(F)cc1Cl	–	–	–	–	–	–
O=C(c1ccccc1)c1ccc(OCC(O)CNCc2ccc(F)cc2)cc1 (centres undefined)	·	23µM	–	–	?	–
O=C(CC1Sc2ccccc2NC1=O)NNc1cccc(Cl)c1Cl (centres undefined)	–	21µM	–	?	–	–
CCOc1ccc(-c2cc(OC(=O)c3ccccc3)c3c(C)oc(C)c3c(=O)c2)cc1	?	–	–	–	–	–
COc1ccc(CCNC(=O)C2CCN(Cc3nc(-c4ccc(OC)c(OC)c4)oc3C)CC2)cc1OC	–	–	–	–	–	–
O=C(Nc1ccc(N2CCOCC2)c(Cl)c1)c1cc(F)c(F)cc1Cl	–	?	–	–	–	?
O=S1(=O)CCO[C@H]2CCCC[C@@H]2N1Cc1ccccc1F	·	–	–	·	–	–
C=C1CC2C(CCC3(C)C2CCC3(O)C(C)=O)C2(C)CCC(=O)C=C12 (centres undefined)	?	21µM	–	–	–	21µM
COC(=O)/C(=N/Nc1ccccc1)N1CCCc2ccccc21	–	20.6µM	–	–	–	?
S=c1nc[nH]c2c1ncn2-c1ccc(Cl)cc1	–	10µM	–	–	–	?
COc1ccc(OC)c(NC(=O)Nc2cccc3ccccc23)c1	–	7.3µM	–	–	–	–
COc1ccc2c(CNC3CCCC3)c(C(=O)O)n(Cc3ccccc3C)c2c1	·	–	–	·	–	–
Cc1[nH]nc2c1C(c1cc(Br)cs1)C(C#N)=C(N)O2 (centres undefined)	–	16.4µM	–	–	10µM	13µM
CCOc1ccc(Nc2cc(C)c3ccccc3n2)cc1	–	–	–	–	?	–
O=C(CN1CCOCC1)Nc1ncc(Cc2ccccc2Cl)s1	?	?	–	–	–	–
CCC1CN(CCNC(=O)c2ccnc(Cl)c2)Cc2cc(OC)ccc2O1 (centres undefined)	–	·	·	·	·	·
C1=C(c2ccc3c(c2)CN(Cc2cccn2-c2ncccn2)CCO3)Cc2ccccc21	–	·	·	·	·	·
CCOc1ccc(/C=C2\SC(=O)N(CCNC(=O)C3COc4ccccc4O3)C2=O)cc1OC (centres undefined)	?	16.4µM	–	?	?	–
CCn1cc(C(=O)NCc2ccco2)c(=O)c2cc(S(=O)(=O)N3CCc4ccccc4C3)ccc21	–	–	–	–	?	23µM
SMILES	ATXN viability	KB-V1 MDR tox	HepG2 tox	ATXN2 expr inh	TGFb SMAD3 inh	KB-3-1 cytotox
CC(C)(C)NC(=O)NC(=O)CSc1ncc(C(F)(F)F)cc1Cl	–	13µM	–	–	–	–
O=C1CCCC2=C1C(c1ccc(Cl)cc1)N=C(Nc1nc3ccccc3o1)N2 (centres undefined)	·	–	–	·	–	–
COc1cccc(-c2nc(SCC(=O)Nc3ccc4c(c3)OCCO4)c(-c3ccc(C)cc3)[nH]2)c1	?	?	–	?	?	21µM
O=C(C[C@H]1C[C@H](C(=O)N2CCOCC2)[C@@]2(CCC3CCCC3)c3[nH]c4ccc(Cl)cc4c3CCN2C1=O)NCCCn1ccnc1	·	–	–	?	11µM	?
CCN(CC)C(=O)c1ccc2c(c1)N(Cc1c(F)cccc1Cl)C(=O)c1ccccc1S2	–	–	–	?	16µM	–
Cc1ccc(-n2nnnc2SCc2nc3sc(C)c(C)c3c(=O)[nH]2)cc1	–	18µM	–	–	–	–
CCc1ccc2nc(SCC(=O)N3CC(=O)Nc4ccccc43)c(C#N)cc2c1	?	6.5µM	–	–	–	5.2µM
C/C(=N\Nc1ccc([N+](=O)[O-])cc1)c1ccc(C#N)cc1	–	–	–	–	–	–
O=c1cc(-c2ccccc2)oc2cccc(O)c12	–	–	–	–	–	–
COCCNc1nc(NCC2CCCCC2)c2sc(-c3ccccc3)cc2n1	17.8µM	?	–	35.5µM	?	?
COc1ccc2c(c1OC)C(=O)OC2c1ccc(O)cc1 (centres undefined)	·	–	–	·	–	–
CCCCOc1ccc(NC2=NC3(CCCC3)N=C(N)N2)cc1	–	–	–	?	–	7.31µM
COc1ccccc1Nc1nnc(SCc2nnc(-c3cc(OC)c(OC)c(OC)c3)o2)s1	–	?	–	–	–	–
C/C(=N\O)c1ccc2c3c([nH]c2c1)CCCC3	–	–	–	–	–	8.2µM
CC(C)=CCn1c2ccc(NC(=O)NCc3ccc(F)cc3)cc2c(=O)n1C	?	–	–	–	–	4.6µM
Cc1cccc(C(C)C)c1NC(=O)C1CN(S(=O)(=O)c2ccccc2)CCN1S(=O)(=O)c1ccccc1 (centres undefined)	–	4.1µM	–	–	?	–
Cc1cc(C)cc(NS(=O)(=O)c2ccc3[nH]cc(C(=O)N(C)Cc4ccccc4)c(=O)c3c2)c1	–	–	–	–	?	–
Cc1onc(-c2c(F)cccc2Cl)c1C(=O)Nc1ccc(S(=O)(=O)N2CCOCC2)cc1	–	–	–	–	–	–
CC(=O)c1ccc(-c2c(C3C4C=CCC(C)C4C(=O)N3Cc3ccccc3)ccc3ccccc23)cc1 (centres undefined)	·	·	–	·	–	·
